A selection: hits, their analogues and other compounds. The true share with any hit is near 3.2%.
ERa coact pot: enhances coactivator binding to human estrogen receptor alpha. TR-FRET ERalpha-LBD/SRC-Cy5 coactivator binding, 2 h; 100 = basal binding, no effect. coactivator binding (% of control), % at 25.6 µM. 1.3% of 86,000 active; in the data active = activity above about 200%;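 note: binding measured in presence of low estradiol as agonist stimulus; 0% = peptide alone without receptor and 100% = receptor with peptide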
Target sequence (P03372 whole entry, looked up, the tested form may be a part): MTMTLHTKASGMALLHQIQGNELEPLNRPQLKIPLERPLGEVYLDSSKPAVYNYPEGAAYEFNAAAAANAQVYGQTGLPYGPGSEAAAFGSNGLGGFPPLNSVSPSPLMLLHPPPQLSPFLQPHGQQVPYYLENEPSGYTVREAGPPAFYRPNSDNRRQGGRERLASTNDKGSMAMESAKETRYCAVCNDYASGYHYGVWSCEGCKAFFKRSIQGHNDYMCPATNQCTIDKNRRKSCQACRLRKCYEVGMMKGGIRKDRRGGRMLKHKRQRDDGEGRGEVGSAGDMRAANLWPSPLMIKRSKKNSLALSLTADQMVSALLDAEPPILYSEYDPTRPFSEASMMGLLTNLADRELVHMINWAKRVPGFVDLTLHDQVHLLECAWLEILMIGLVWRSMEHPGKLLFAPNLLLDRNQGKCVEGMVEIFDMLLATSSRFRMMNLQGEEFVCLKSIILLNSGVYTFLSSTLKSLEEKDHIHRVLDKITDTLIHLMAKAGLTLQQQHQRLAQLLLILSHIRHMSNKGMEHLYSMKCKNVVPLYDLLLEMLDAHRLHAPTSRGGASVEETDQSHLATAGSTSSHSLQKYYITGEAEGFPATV
ERb coact inh: blocks coactivator binding to human estrogen receptor beta; Q92731; TR-FRET ER-beta LBD / SRC1-Cy5 peptide binding; receptor agonist-loaded with 1 µM estradiol; inhibition, % at 25.6 µM; 1.3% of 86,000 active; AID 633;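 active = compounds whose percent inhibition of the receptor-coactivator binding signal exceeds about 50% in the single-dose screen, limit read from the data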;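 note: 0% = receptor plus peptide wells without compound and 100% = peptide-only wells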
FAK inh: FAK (human) kinase inhibition | Q05397 | 0.84% of 97,000 active | inhibition, %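 (tested at 7 µM)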 | biochemical FAK kinase activity assay;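 note: 0% = DMSO and 100% = reference compound high control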
ERa SRC1 inh: blocks coactivator binding to human estrogen receptor alpha | TR-FRET ER-alpha LBD / SRC-1 peptide, estradiol-bound | inhibition, % at 25.6 µM | P03372 | 1.7% of 86,000 active; in the data active = inhibition above about 50%;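 note: 0% = receptor plus peptide control and 100% = peptide only without receptor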
FAK inh conf: confirmation of human focal adhesion kinase (FAK) inhibitors. shares compounds with FAK inh. FAK kinase biochemical inhibition assay. inhibition, % at 7 µM. 28% of 750 active
* = called active by the depositor; [ ] = another dose, or the depositor's remark. Cut-off read from the data, not from the text of the source, unless noted: active = inhibition above about 19%; inactive = the rest.

Screening Cc1n[nH]c(C)c1CCc1nc2c3ccccc3nc(SCC(N)=O)n2n1 returned ERa coact pot 107, ERb coact inh -17, FAK inh 0 and ERa SRC1 inh -8.
`CCOc1ccc(S(=O)(=O)N(CC(=O)N/N=C/c2ccc(-c3ccc([N+](=O)[O-])cc3)o2)c2ccccc2)cc1` gave FAK inh 45* and FAK inh conf 21*.
`O=C(O)CSc1ncnc2c1oc1ccccc12` gave ERa coact pot 94, ERb coact inh -8, FAK inh -2 and ERa SRC1 inh -6.
`Nc1nnc2c(n1)CCCC2` gave ERa coact pot 112, ERb coact inh -5, FAK inh 21*, ERa SRC1 inh -21 and FAK inh conf 2.
For O=C(Nc1cccc(-c2cn3cccnc3n2)c1)c1ccco1 the results were ERa coact pot 95, ERb coact inh 5, FAK inh 2 and ERa SRC1 inh -6.
`CCOC(=O)Cn1c(=O)oc2cc(S(=O)(=O)N3CCc4ccccc43)ccc21` gave ERa coact pot 121, ERb coact inh -1, FAK inh -1 and ERa SRC1 inh -3.
Screening Cc1ccc(NC2=C(N3CCOCC3)C(=O)c3ccccc3C2=O)cc1 returned FAK inh 43* and FAK inh conf 3.
Screening C=CCn1c(SCC(=O)N2CCCC2)nc2scc(-c3cccs3)c2c1=O returned FAK inh 40* and FAK inh conf 31*.
For CN1C(=O)/C(=C/c2cn(CC(=O)N3CCCCC3)c3ccccc23)c2ccccc21 the results were ERa coact pot 96, ERb coact inh 48, FAK inh 26*, ERa SRC1 inh -10 and FAK inh conf 28*.
`Cc1cc(OCC(=O)Nc2ccc(N3CCN(C(=O)c4ccco4)CC3)cc2)cc(C)c1Cl` gave FAK inh 69* and FAK inh conf 22*.
For Cc1cc(OCC(=O)Nc2ccc(N3CCCC3)cc2)cc(C)c1Cl the results were ERa coact pot 103, ERb coact inh 11, FAK inh 33*, ERa SRC1 inh 2 and FAK inh conf 17.
`Cc1ccc(C)c(S(=O)(=O)NCc2ccc(C(=O)N3CCC(Cc4ccccc4)CC3)cc2)c1` gave ERa coact pot 99, ERb coact inh 0, FAK inh 0 and ERa SRC1 inh 6.
CC(C)c1nnc(NC(=O)CCC(=O)NCc2ccco2)s1 was read as ERa coact pot 122, ERb coact inh -1, FAK inh 0 and ERa SRC1 inh 0.
Screening C=CCSC1=C(C#N)C(c2cccc(OC)c2)CC(=O)N1 (configuration not stated) returned ERa coact pot 110, ERb coact inh -8, FAK inh -2 and ERa SRC1 inh -2.
For COc1ccc(-c2nc(C3CCCCC3)no2)cc1OC the results were FAK inh -8.
`CCc1ccc(N2CC(C(=O)Nc3nnc(CC)s3)CC2=O)cc1` (configuration not stated) gave ERa coact pot 98, ERb coact inh -9, FAK inh 0 and ERa SRC1 inh -11.
Cc1ccc(Cn2ccc(NC(=O)c3cc(CC(C)C)on3)n2)cc1 was read as ERa coact pot 114, ERb coact inh -3 and ERa SRC1 inh -5.
Cc1ccc2[nH]c3c(NCc4ccco4)ncnc3c2c1 was read as ERa coact pot 81, ERb coact inh 26, FAK inh 34*, ERa SRC1 inh 16 and FAK inh conf 21*.
Screening O=C(NCNC(=O)c1ccccc1)c1ccccc1 returned ERa coact pot 126, ERb coact inh -5, FAK inh 2 and ERa SRC1 inh -4.
For O=c1oc2c3c4c(cc2s1)CCCN4CCC3 the results were ERa coact pot 27, ERb coact inh 68*[fluorescence artefact?], FAK inh 20*, ERa SRC1 inh 72*[fluorescence artefact?] and FAK inh conf 6.
Screening CCCCc1cc(=O)oc2cc(C)c(CN3CCCC3)c(O)c12 returned ERa coact pot 69, ERb coact inh 16, FAK inh 21*, ERa SRC1 inh 46 and FAK inh conf 1.
For O=C1CC(N2CCC(c3nc4ccccc4o3)CC2)C(=O)N1c1ccc(Cl)cc1 (configuration not stated) the results were ERa coact pot 94, ERb coact inh -4, FAK inh 1 and ERa SRC1 inh -6.
`Cn1cc(Cl)nc1C(O)c1ccccc1` (configuration not stated) gave ERa coact pot 88, ERb coact inh 2 and ERa SRC1 inh 3.

Source: PubChem
